High-throughput results from PubChem BioAssay.
This excerpt belongs to a sample that is enriched for hits.
Dicer inh = inhibitors of human Dicer processing of pre-microRNA; Q9UPY3; cat-ELCCA pre-miR-21 Dicer processing, chemiluminescence; active compounds read high; z-score at 25 µM; hit rate 6% among 47,000; in the data active means z-score above about 3, passing the limit was not always enough;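 further: plate controls were vehicle for no effect and no enzyme for full effect; higher signal means more uncleaved substrate so more Dicer inhibition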
Active calls of the source: *.

SMILES | Dicer inh
CC1(C)CC2(C)OC(=O)c3ccccc3N2C(=S)N1 (configuration not stated) | -0.95
Clc1ccc2sc(Sc3ccccc3)nc2c1 | -0.68
COc1ccccc1/C=C/c1nc2cc(Cl)ccc2c(=O)o1 | 0.09
CC(C)(C)NC(=S)N/N=C/C=N/NC(=S)NC(C)(C)C | 4.3*
COc1cccc(-c2nc(-c3ccccc3)no2)c1 | 3.2
O=C1C2ON(c3ccccc3)C(c3ccc(F)cc3)C2C(=O)N1Cc1ccccc1 (configuration not stated) | 0.11
CCCCC(=O)Nc1nc2ccc(S(C)(=O)=O)cc2s1 | 1.5
CC(=O)c1sc2nnc(-c3ccccc3)c(-c3ccccc3)c2c1N | 0.33
Nc1c(C(=O)Nc2ccccc2)oc2ccccc12 | 5.4*
Clc1ccc2nc(NC3=NCN(Cc4ccccc4)CN3)oc2c1 | 1.2
CSc1sc(-c2nc(C)cs2)c(C)c1-c1ccnc(SCc2ccc(Cl)cc2)n1 | -0.73
CCCCNC(=O)n1ccc(-c2nn(-c3ccc(F)cc3)ccc2=O)n1 | 1.4
CC1(C)CC(=O)C2=C(C1)NC1=C(C(=O)c3ccccc31)C2c1cccc(O)c1 (configuration not stated) | 2.5
O=C1CC(Nc2ccc(N3CCOCC3)cc2)C(=O)N1c1ccc(Cl)cc1 (configuration not stated) | -0.47
COC(=O)C1=C(O)CSC1=Nc1ccccc1F | 0.19
Cc1cc(C)c(S(=O)(=O)Nc2ccc(O)c(Sc3ncn[nH]3)c2)cc1C | 7.3*
COc1cc(C2CC(=O)Nc3nc(N)[nH]c(=O)c32)ccc1OCc1ccccc1 (configuration not stated) | 3.4
O=C1CC(c2cccs2)CC2=C1C(c1ccc(Cl)cc1)Nc1ccccc1N2 (configuration not stated) | 65
O=C(Nc1ccc(Cl)cc1)Nc1csc([N+](=O)[O-])c1 | -0.84
Cc1ccccc1OCC(O)CN1C(=O)NC(C)(C)C1=O (configuration not stated) | 0.51
COc1ccc(Oc2c(C)oc3cc(OC(=O)N4CCOCC4)ccc3c2=O)cc1 | 0.19
CC(=O)Oc1ccc(-c2nc3ccc(C(=O)O)cc3s2)cc1 | 0.17
COCCCNC1=C(C#N)C(=O)NC(c2ccc(O)c(OC)c2)S1 (configuration not stated) | 1.3
C=CCN1C(=O)C2(/C(=C(/O)c3ccc(OC)cc3)C(=O)C(=O)N2CCCOC)c2ccccc21 (configuration not stated) | 3.2*
COc1cc(C2C(C#N)=C(N)Oc3cc(O)ccc32)ccc1OCc1ccccc1 (configuration not stated) | 1.8
SMILES | Dicer inh
COc1ccc(C2=NN3C(C2)c2ccccc2OC3c2cccs2)cc1 (configuration not stated) | 1.5
CCOC(=O)C1CCN(S(=O)(=O)c2ccc(-c3csc(C)n3)s2)CC1 | -0.9
CCCCCCCOc1ccc(/C=C/c2c([N+](=O)[O-])c(=O)n(C)c(=O)n2C)cc1 | 1.6
Cc1cc(C)c(Nc2n[nH]c(=S)s2)c(C)c1 | -0.74
COCCCN1C(=O)C(=O)/C(=C(\O)c2ccc(Cl)cc2)C12C(=O)N(C)c1ccccc12 (configuration not stated) | -0.78
Cc1ccc(C2OC3(C(=O)c4ccccc4C3=O)C3C(=O)N(Cc4ccccc4)C(=O)C23)cc1 (configuration not stated) | -1.4
CCC(C)NC(=O)CN1C(=O)c2cccc3cccc1c23 (configuration not stated) | 0.41
CCN1C(=O)C2(/C(=C(/O)c3ccc(C)cc3)C(=O)C(=O)N2CCCN2CCOCC2)c2ccccc21 (configuration not stated) | 2.2
CCCCOc1ccc(N2C(=O)C3C4c5ccccc5C(CO)(c5ccccc54)C3C2=O)cc1 (configuration not stated) | 3.3*
O=C1CNC(=S)N1Cc1ccc(Cl)cc1 | -0.06
CN1C2CCC1CC(NC(=O)CSc1ccc(F)cc1F)C2 (configuration not stated) | 1.6
O=C(O)c1cc2n(n1)C(C(F)(F)F)CC(c1ccco1)N2 (configuration not stated) | -0.34
COc1ccc(-c2nc3c([nH]2)c(=O)[nH]c(=O)n3C)cc1 | -0.2
COC(=O)c1ccc(N2C(=O)CSC2c2ccc(OC)cc2)cc1 (configuration not stated) | 7
O=S(=O)(c1ccc(Cl)cc1)N1CCSCC1 | 0.73
CC1=C(C(=O)OCCOC(C)C)C(c2coc3ccc(C)cc3c2=O)C2=C(CCCC2=O)N1 (configuration not stated) | 7.2*
O=C1C2C(c3ccc(Cl)cc3)OC3(C(=O)c4ccccc4C3=O)C2C(=O)N1c1ccc(F)cc1F (configuration not stated) | 6.1*
Cn1nccc1NC(=O)CC1(CC(=O)O)CCCCC1 | 0.01
O=C(c1cccnc1)N(c1ccc2oc(=O)sc2c1)S(=O)(=O)c1ccc(F)cc1 | 11*
CCSC1=C(C#N)C(=O)NC(c2ccc(OC)c(OC)c2)S1 (configuration not stated) | 0.5
Fc1ccc(-n2nnnc2-c2cnn(-c3ccccc3Cl)c2C(F)(F)F)cc1 | -1.6
N/C(CS(=O)(=O)Cc1ccco1)=N\O | 4.5*
CC(C)S(=O)(=O)c1csc(NC(=O)Nc2cc(Cl)ccc2Cl)c1Cl | 5.3*
O=[N+]([O-])c1cccc(-c2[nH]ncc2Br)c1 | 2
CCOC(Cc1nnc(SCC(=O)c2cccc(C(F)(F)F)c2)n1C)OCC | 0.32
SMILES | Dicer inh
Nc1ccc(-c2nc3ccccc3o2)c(O)c1 | 0.14
CCO/C=C1\C(=O)N(c2ccccc2)C(=O)c2cc(OC)ccc21 | 3.3*
COc1ccc(C2=Nc3ccccc3SC(c3ccccc3)C2)c(O)c1 (configuration not stated) | -3.2
Cc1ccc(C(=O)Nc2cnc3sc4ccccc4n3c2=O)cc1 | -0.84
CCOC(=O)c1cc(-c2ccc(Cl)cc2)n(-c2ccccc2)c1C | 1.9
O=C1OC(/C=C/c2ccccc2)=NC/1=C/c1ccc(Cl)cc1 | 2.1
COc1cc(SC)ccc1C(=O)Nc1nc2ccc(S(C)(=O)=O)cc2s1 | 1.6
CC(C)c1ccc(C2C3CCc4ccccc4C3=NN2CCO)cc1 (configuration not stated) | 3.1*
O=C1/C(=C\c2ccc(F)cc2)N=C(c2ccccc2)N1Cc1ccc(F)cc1 | -0.65
Cc1c(S(=O)(=O)Cc2ccc(F)cc2)c(N)n(Cc2ccccc2Cl)c1C | 0.14
O=C(NNc1c(Cl)cccc1Cl)c1sccc1Cl | 3
CCOC(=O)C1=C(C)Nc2nnnn2C1c1cc(Br)ccc1OC (configuration not stated) | 47*
Cc1ccccc1C(Nc1ccccn1)c1ccc2cccnc2c1O (configuration not stated) | 5.7*
Cc1ccc2ccc(C(Nc3cccc(Cl)c3)c3ccccn3)c(O)c2n1 (configuration not stated) | -2.1
CCOC(=O)c1c(NS(=O)(=O)c2ccc(OC)c(OC)c2)sc2c1CCC2 | -1.3
O=C1Nc2ccc(S(=O)(=O)NCCO)c3cccc1c23 | 0.31
Cc1ccc(-c2nnc(-c3ccccc3)o2)cc1 | 2
Fc1ccccc1-c1nn2c(Cc3ccccc3)nnc2s1 | 0.65
Cc1ccc(-c2nnc(-c3ccc(C)cc3)o2)cc1 | 5.1*
CCOCCOC(=O)C1=C(C)NC2=C(C(=O)CCC2)C1c1ccc(SC)cc1 (configuration not stated) | 1.1
CCCCN1C(=O)C2(/C(=C(/O)c3ccc4c(c3)CC(C)O4)C(=O)C(=O)N2CCOC)c2ccccc21 (configuration not stated) | 4.9*
CS(=O)(=O)NCCc1ccncc1 | 0.42
CN(C)Cc1c(O)ccc2c(=O)c(Oc3ccc4ccccc4c3)c(C(F)(F)F)oc12 | -0.51
CCOC(=O)c1nc(N2CCCC2)c2ccccc2n1 | -0.04
CC1=C(C(=O)OC(C)C)C(c2ccccc2Cl)C2=C(CC(c3ccccc3)CC2=O)N1 (configuration not stated) | 3
CCOC(=O)c1sc(SC)c2c1CC/C(=C\N(C)C)C2=O | -7
Cc1nc2ccccn2c1-c1csc(Nc2ccccn2)n1 | 9.1
COCCCn1c2c(c(=O)[nH]c1=O)C(c1cccc3ccccc13)C1=C(N2)c2ccccc2C1=O (configuration not stated) | -0.72
CCc1ccc(C(=O)NNc2ccccc2CC)cc1 | 0.04
